IL-1B inflam inh – qHTS for Inhibitors of Inflammasome Signaling: IL-1-beta AlphaLISA Primary Screen; THP-1 LPS/ATP IL-1B secretion, AlphaLISA, 16 h; stronger effect = lower value; activity change, % at 57.5 µM; 360,000 compounds, 4.7% hits; AID 743279, 2014; in the data active = activity change below about -50%; inconclusive = mostly about -30% to -49%; note: % is set by controls: 0 for no effect and ±100 for the full control effect
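THP-1 cells pretreated 1 hr with compounds (up to 57.5 uM final), then stimulated with LPS (250 ng/mL final) plus ATP (1.25 mM final); secreted IL-1B measured by AlphaLISA after 16 hr, decreased signal indicating inhibition.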
S2 tox – Viability Counterscreen for Primary qHTS for Inhibitors of ATXN expression; S2 cells (HEK-293 line with an ATXN2-luciferase reporter) viability, CellTiter-Fluor protease fluorescence, 24 h; Potency, µM (doses to about 56.7 µM), most hits filed as cytotoxic; 400,000 compounds, 0.49% hits; AID 651635, 2014; note: potency is the fitted concentration of half-maximal effect; nearly all actives have a fitted effect of over 40% in size
USP2a inh – qHTS Assay for Inhibitors of Ubiquitin-specific Protease USP2a Using CHOP2 as the Reporter | USP2 core, Ub-CHOP2 coupled fluorogenic reporter, 485/531 | 330,000 compounds, 0.01% hits | Potency, µM (titrated, usually from 38.3 µM), inactives show at the top dose activity change, negative = inhibition, actives largely listed as inhibitors | AID 463254, 2010;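 note: potency is the fitted concentration of half-maximal effect; plate controls were DMSO wells for no effect and full inhibition by NEM control for full effect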
Target sequence (O75604 whole entry, looked up): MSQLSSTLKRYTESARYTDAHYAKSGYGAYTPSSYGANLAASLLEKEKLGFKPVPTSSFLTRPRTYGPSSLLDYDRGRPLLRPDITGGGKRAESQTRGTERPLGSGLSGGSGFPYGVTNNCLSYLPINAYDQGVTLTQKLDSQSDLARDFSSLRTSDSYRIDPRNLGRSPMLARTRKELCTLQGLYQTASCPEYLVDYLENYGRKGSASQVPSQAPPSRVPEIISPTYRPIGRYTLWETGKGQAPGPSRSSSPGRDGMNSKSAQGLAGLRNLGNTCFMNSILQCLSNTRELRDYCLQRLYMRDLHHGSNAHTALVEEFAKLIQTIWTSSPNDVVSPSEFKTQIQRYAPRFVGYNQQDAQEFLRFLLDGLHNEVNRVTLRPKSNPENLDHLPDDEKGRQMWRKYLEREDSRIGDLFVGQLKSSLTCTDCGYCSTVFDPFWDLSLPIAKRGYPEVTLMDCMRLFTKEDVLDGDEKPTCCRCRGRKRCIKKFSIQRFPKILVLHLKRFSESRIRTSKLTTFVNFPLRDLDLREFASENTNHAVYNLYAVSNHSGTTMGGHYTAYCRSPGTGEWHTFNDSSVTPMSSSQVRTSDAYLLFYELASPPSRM
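Deubiquitinase activity read as fluorescence (485/531 nm) after Ub-CHOP2 cleavage activates the enterokinase reporter on its substrate; USP2 core 10nM, Ub-CHOP2 and substrate 25nM each, 30min compound preincubation then 60min RT; data normalized to NEM, curves fitted.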
USP1-UAF1 inh – Inhibitors of USP1/UAF1: Primary Screen. 390,000 compounds, 0.23% hits. recombinant USP1/UAF1, Ub-Rhodamine cleavage fluorescence. Potency, µM (top dose mostly 57.1 µM), for inactives: at the highest dose activity change, negative = inhibition, actives largely listed as inhibitors. Ubiquitin carboxyl-terminal hydrolase 1 (Homo sapiens), O94782; note: potency is the fitted concentration of half-maximal effect; % is set by controls: 0 for no effect and ±100 for the full control effect; nearly all actives have a fitted effect of over 60% in size
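In this screen, compounds sit with the deubiquitinase complex (1nM) for 15 min at room temperature before Ub-Rho is added at 150nM final. Fluorescence rise is then followed for 6 reads every 60 seconds.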
ATXN2 expr inh – Primary qHTS for Inhibitors of ATXN expression | HEK-293 ATXN2-luciferase reporter, luminescence, 24 h | Potency, µM (highest dose often 57 µM), without a hit: at the highest dose activity change, negative = inhibition, hits mostly inhibitors | 360,000 compounds, 0.72% hits | AID 1745845, 2022; note: potency is the fitted concentration of half-maximal effect; % is set by controls: 0 for no effect and ±100 for the full control effect; nearly all actives have a fitted effect of over 55% in size
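qHTS (up to 57 uM final) was run with 24 h compound exposure of reporter cells at 37 °C. Each well was multiplexed: SteadyGlo luminescence measured ATXN2-luciferase expression after a fluorogenic Gly-Phe-AFC viability readout (25 uM final).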
The depositor's hits bear a star; i = inactive; ? = inconclusive; / = not tested or not shown; ! = repeats disagree; [ ] = remark or other dose. In the library only some 4.8% were active in any assay of this set; here they are far more common. Unless noted, calls come from the whole dose curve; as a rule, active = well fitted curve in the direction sought with a large enough effect; inconclusive = small, poorly fitted or top-dose-only effect, or another doubt; inactive = no such curve, though single readings can be large; an effect the other way counts as inactive or inconclusive.

SMILES	IL-1B inflam inh	S2 tox	USP2a inh	USP1-UAF1 inh	ATXN2 expr inh
CC(=O)c1c(N2CCN(c3cccc(Cl)c3)CC2)nc(=S)n(-c2ccccc2)c1C	-102*	i	-1%	-37%	-5%
COCCCNC(=S)N1CCN(c2nc(-c3ccc(Cl)cc3)cs2)CC1	-5	i	/	?	/
CC(O)(COc1ccccc1)c1ccc2c(c1)CN(Cc1cccnc1)CCO2 (stereo not drawn)	/	i	/	/	/
COc1ccc(OCc2cc(-c3ccc(Cl)cc3)no2)cc1	105	i	2%	-11%	10%
COc1cc2cc3c(N)c(C(=O)NCc4ccco4)sc3nc2cc1OC	-58*	i	-1%	-26%	21%
COc1cc(N2CCC(N3CCN(C)CC3)CC2)ccc1Nc1ncc(Cl)c(Nc2ccccc2S(=O)(=O)C(C)C)n1	/	/	/	/	19µM*
CCCNS(=O)(=O)c1cccc(C(=O)NNC(=O)c2cc(C)oc2C)c1	9	i	5%	-4%	1%
O=C(OCCN1C(=O)c2ccccc2C1=O)c1cc(S(=O)(=O)N2CCOCC2)ccc1Cl	-17	i	0%	-3%	4%
CCCOc1ccc(/C=C/c2c([N+](=O)[O-])c(=O)n(C)c(=O)n2C)cc1	-77*	i	5%	-20%	-7%
CCN(C(=O)CSc1cc(C)c2ccccc2n1)c1c(N)n(Cc2ccccc2)c(=O)[nH]c1=O	-15	i	2%	-10%	/
CC1(Cc2ccc(Cl)cc2)C(=O)Nc2ccc(S(=O)(=O)NC3CCCCC3)cc21 (stereo not drawn)	-8	?	/	/	?
CN(CC(=O)Nc1cccc(F)c1)C(=O)CCN1C(=O)C2CC=CCC2C1=O (stereo not drawn)	45	i	3%	1%	3%
Cc1cc(C)c2nc3nc(C)c(C)cc3c(N)c2c1	-89*	/	-2%	-24%	?
CC(=O)n1cc(CO)c2ccccc21	30	i	0%	-6%	-7%
COc1ccc(C(=O)Nc2ccc(C(=O)Nc3cccc(C)c3)cc2)cc1	42	10µM*	-1%	-15%	?
C/C(=N\NC(=O)C(c1ccccc1)c1ccccc1)c1ccccn1	-97*	6.3µM*	4%	-13%	3.5µM*
Cc1ccc(C)c(OCCC(=O)OCC(=O)NCc2ccc(F)cc2)c1	9	i	-6%	-29%	18%
O=[N+]([O-])c1c(NCCCO)cc(Sc2nc3ccccc3s2)c2nonc12	?	25µM*	1%	?	?
Fc1cccc(C[n+]2csc3ccccc32)c1	-118*	?	0%	-16%	3%
NC1=NC[C@H](Cc2ccccc2)N1CCCCC1CCCCC1	?	?	-8%	-11%	25µM*
O=C(O)c1cc(-c2ccc(O)cc2)on1	17	i	4%	-19%	-2%
c1ccc(C[n+]2csc3ccccc32)cc1	-53*	i	2%	1%	-16%
COC(=O)/C=C/C(=O)N1CCN(c2ccccc2)CC1	-91*	i	0%	-3%	5%
CCCN(CCC)CCNC(=O)c1cc2c(=O)n(C)c3ccccc3c2n1C	-63*	?	1%	-7%	-25%
CCCc1ccc(OC(=O)CSc2nnc(-c3cccs3)o2)cc1	/	/	/	-13%	/
SMILES	IL-1B inflam inh	S2 tox	USP2a inh	USP1-UAF1 inh	ATXN2 expr inh
CN(CCc1ccccc1)C(=O)c1ccc(NC(=O)Cc2cccc([N+](=O)[O-])c2)cc1	-51*	?	-4%	14%	?
CCCc1nc2c3ccccc3ccn2c1CC1CCCCC1	0	?	/	/	?
CCCCC[C@@H](C)N1C[C@H](COCc2ccccc2)Oc2cc(N3CC[C@@H](N(C)C)C3)ccc2S1(=O)=O	-92*	25µM*	/	/	?
O=C1NC(O)CCN1[C@@H]1O[C@H](CO)[C@H](O)[C@H]1O (stereo partly drawn)	/	/	/	/	0%
Cc1ccc(-c2nnc(Nc3cccc(O)c3)c3ccccc23)cc1S(=O)(=O)N1CCOCC1	/	?	/	-8%	?
O=S(=O)(c1ccc2[nH]c3c(c2c1)CCCCC3)N1CCN(c2cccc(Cl)c2)CC1	/	i	/	-9%	-14%
CC1CCc2cc(F)ccc2N1C(=O)CCl (stereo not drawn)	-97*	/	0%	-13%	?
COc1ccc(OCCC(=O)OCC(=O)Nc2ccc(S(=O)(=O)N3CCOCC3)cc2)cc1	-65*	i	3%	1%	4%
Cc1ccc(NC(=O)CSc2nc(-c3ccco3)cc(C(F)(F)F)n2)cc1	/	i	/	-19%	-12%
CC[n+]1ccccc1/C=C1\Sc2ccc(C)cc2N1C	-77*	?	-1%	-17%	4µM*
N#C/C(=C\c1ccc(-c2ccc(C(=O)O)cc2)o1)c1nc2ccccc2[nH]1	28	i	7%	28µM*	49%[11.3 µM]
CCOc1cc(-c2cc(-c3ccc(N)cc3)nc(N)c2C#N)ccc1O	-62*	i	-2%	-16%	14%
CCCCN(CCCC)Cc1cc(=O)oc2cc(C)c(Cl)cc12	10	i	/	/	-15%
CC(C)C(=O)OCc1cccc(OC(=O)[C@@H]2N3C(=O)[C@@H](NC(=O)Cc4ccccc4)[C@H]3SC2(C)C)c1	/	?	/	/	5%
Cc1ccc(F)cc1C(=O)N1CCCCC1c1cc(C(=O)Nc2ccccc2)no1 (stereo not drawn)	0	i	/	/	-7%
O=C(Nc1ccccc1F)c1csc([C@@H]2C[C@H](O)[C@@H](CO)O2)n1	22	i	/	/	2%
COc1ccccc1-c1cc(C(F)(F)F)nc(S(=O)(=O)CCCC(=O)Nc2cccnc2Cl)n1	-110*	?	0%	-19%	?
O=c1c(Br)c(Br)cnn1-c1ccccc1	-106*	/	0%	-5%	5.3µM*
O=C(NCC(c1cccnc1)N1CCN(c2ccccc2F)CC1)c1ccc(F)cc1 (stereo not drawn)	/	?	/	-6%	-25%
O=C(/C=N/O)Nc1ccc2sc3ccccc3c2c1	-100*	i	-1%	-18%	-2%
CC(C(=O)Nc1ccccc1-c1ccccc1)N1CCN(C(=O)c2ccccc2)CC1 (stereo not drawn)	38	i	1%	-21%	-28%

Bioassay records as filed in PubChem.
